Records with an inconclusive call do not appear. Calls of active or inactive are those of the source. The calls were made as follows: active = hit-call score of the fitted dose curve at least 0.9, where 1 is the maximum; inconclusive = response in the unintended direction; inactive = score below 0.9.

Test system in the first assay: not listed separately
Kind of assay: ArunA_NOG_BranchPointsPerNeurite: ArunA Biomedical's Neurite Outgrowth (NOG) Assay for Branch Points Per Neurite (AID 2283759). The procedure, abridged: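 Automated image analysis traced neurites (processes >10 um) from valid cell bodies after Hoechst and βIII-tubulin staining. hNN cells from H9 embryonic stem cells, 48 h exposure. Fitted bidirectionally against DMSO.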
With `CCCCC(CC)COP(=O)(OCC(CC)CCCC)OCC(CC)CCCC` (configuration not stated), the compound was called inactive.

On to `COC(=O)[C@H]1[C@H]2C[C@@H]3c4[nH]c5cc(OC)ccc5c4CCN3C[C@H]2C[C@@H](OC(=O)c2cc(OC)c(OC)c(OC)c2)[C@@H]1OC`, for which the outcome was inactive.

For the compound `Nc1nc(Cl)nc2c1ncn2[C@H]1C[C@H](O)[C@@H](CO)O1`, the AC50 – broadly, the midpoint of the concentration-response curve, whichever way the signal moves – is 3.41 µM (active).

For another assay, the target named is Luciferin 4-monooxygenase (Photinus pyralis) (UniProt P08659). The assay is described as follows: CCTE_Simmons_QuantiLum_inhib_2: CCTE's Firefly Luciferase Inhibition Assay, Simmons Lab (AID 2283767).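 As to AC50: potency for inhibitors that lower luciferase luminescence relative to DMSO.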 A digest of the protocol: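 Recombinant firefly luciferase (5 ng/well, 200 mM potassium phosphate with 1 mg/ml BSA) was exposed to 8 concentrations from 5 nM to 87.5 uM (final, 0.5% DMSO) for 30 min at 37C in the dark. Loss of luminescence versus DMSO was read after injecting D-luciferin/ATP-analogue reagent.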
Luciferin 4-monooxygenase (Photinus pyralis), sequence (P08659 whole entry, looked up): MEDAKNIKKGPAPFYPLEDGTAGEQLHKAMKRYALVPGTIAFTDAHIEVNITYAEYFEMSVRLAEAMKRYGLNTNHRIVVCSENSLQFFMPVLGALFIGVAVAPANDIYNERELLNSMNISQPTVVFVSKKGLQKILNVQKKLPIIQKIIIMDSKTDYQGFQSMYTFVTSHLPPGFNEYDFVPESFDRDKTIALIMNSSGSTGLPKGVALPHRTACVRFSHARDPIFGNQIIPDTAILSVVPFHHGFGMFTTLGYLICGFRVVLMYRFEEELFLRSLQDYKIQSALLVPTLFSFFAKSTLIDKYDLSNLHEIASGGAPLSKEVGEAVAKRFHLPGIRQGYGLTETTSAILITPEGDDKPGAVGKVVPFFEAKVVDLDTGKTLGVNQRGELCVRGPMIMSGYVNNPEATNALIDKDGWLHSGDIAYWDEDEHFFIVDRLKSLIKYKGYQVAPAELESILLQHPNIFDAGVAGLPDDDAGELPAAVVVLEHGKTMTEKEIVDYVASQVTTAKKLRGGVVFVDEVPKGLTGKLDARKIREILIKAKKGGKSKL
For the compound `S=c1[nH]c2ccccc2s1`, the compound was called inactive.

Consider `O=Cc1ccccc1C=O`, for which the AC50 was 53.8 µM (active).

For the compound `CC(C)NCC(O)c1ccc(O)c(O)c1` (configuration not stated), the compound was called inactive.

In the case of `Oc1ccccc1O`, the compound was classed as inactive.

For `C/C=C/c1ccc(OC)cc1`, the result was inactive.

`O=C1OC(c2ccc(O)cc2)(c2ccc(O)cc2)c2ccccc21`: the outcome was inactive.

Consider `CCCCCCCCCCCCCCOS(=O)(=O)O`, for which the compound was classed as inactive.

For `COC(=O)[C@H]1[C@H]2C[C@@H]3c4[nH]c5cc(OC)ccc5c4CCN3C[C@H]2C[C@@H](OC(=O)c2cc(OC)c(OC)c(OC)c2)[C@@H]1OC`, the outcome was inactive.

`Cc1ccc(C(C)(C)C)c(O)c1`: the compound was classed as inactive.

In the case of `C/C=C/C=C/C(=O)O`, the compound was called inactive.

For the compound `Cc1cc(Cc2ccc(N)c(C)c2)ccc1N`, the compound was classed as inactive.

`Cc1occc(=O)c1O`: the compound was classed as inactive.

As to `O=C1O[C@H]([C@H](O)CO)C(O)=C1O`, the call was inactive.

On to `Cc1c(C)c2c(c(C)c1O)CCC(C)(COc1ccc(CC3SC(=O)NC3=O)cc1)O2` (configuration not stated), for which the compound was classed as inactive.

As to `O=C1c2c(O)cccc2Cc2cccc(O)c21`, the compound was called inactive.

On to `Oc1ccc(O)cc1`, for which the result was inactive.

Take `Nc1nc(=S)c2[nH]cnc2[nH]1`: the AC50 was 11.2 µM (active).

For the compound `Cc1cc(SC2=C(O)C[C@@](CCc3ccc(N)cc3)(C(C)C)OC2=O)c(C(C)(C)C)cc1CO`, the outcome was inactive.

Test system in another assay: not listed separately
The assay is described as follows: ACEA_AR_agonist_AUC_viability: ACEA Biosciences xCELLigence Real-Time Cell Analysis on Androgen Receptor Agonism for Viability (AID 2283775).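 As to AC50: viability read 80 hours after compound addition.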 The procedure, abridged:
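Read-out is area under the impedance curve at 80 h post-dose in 22Rv1 cells, with DMSO as baseline and signal loss taken as reduced viability. Compounds ran in duplicate from 100 uM final.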
For the compound `O=Cc1ccccc1C=O`, the AC50 is 79.2 µM (active).

Consider `CCCCC(CC)COP(=O)(OCC(CC)CCCC)OCC(CC)CCCC` (configuration not stated), for which the AC50 was 17.6 µM (active).

As for `Oc1ccccc1O`, the AC50 is 18 µM (active).

For `C/C=C/c1ccc(OC)cc1`, the compound was called inactive.

As for `O=C1OC(c2ccc(O)cc2)(c2ccc(O)cc2)c2ccccc21`, the AC50 was 21.1 µM (active).

On to `CCCCCCCCCCCCCCOS(=O)(=O)O`, for which the concentration at half-maximal activity (AC50) was 68 µM (active).

For `COC(=O)[C@H]1[C@H]2C[C@@H]3c4[nH]c5cc(OC)ccc5c4CCN3C[C@H]2C[C@@H](OC(=O)c2cc(OC)c(OC)c(OC)c2)[C@@H]1OC`, the AC50 is 42.2 µM (active).

As to `Cc1ccc(C(C)(C)C)c(O)c1`, the compound was called inactive.

Take `CCN(CC)CCOc1ccc(C(=C(Cl)c2ccccc2)c2ccccc2)cc1`: the AC50 is 13.1 µM (active).

Take `Nc1nc(Cl)nc2c1ncn2[C@H]1C[C@H](O)[C@@H](CO)O1`: the half-maximal activity concentration (AC50) is 1.98 µM (active).

With `CCOCCOCCO`, the compound was classed as inactive.

On to `Cc1ccc(-c2cc(C(F)(F)F)nn2-c2ccc(S(N)(=O)=O)cc2)cc1`, for which the AC50 is 17.7 µM (active).

As to `Cc1cc(Cc2ccc(N)c(C)c2)ccc1N`, the call was inactive.

As for `CN(C)CCCN1c2ccccc2Sc2ccc(Cl)cc21`, the AC50 was 22.2 µM (active).

Take `CC(=O)O[C@]1(C(C)=O)CC[C@H]2[C@@H]3C=C(Cl)C4=CC(=O)[C@@H]5C[C@@H]5[C@]4(C)[C@H]3CC[C@@]21C`: the AC50 is 87.1 µM (active).

As for `O=C1O[C@H]([C@H](O)CO)C(O)=C1O`, the compound was called inactive.

For `Cc1c(C)c2c(c(C)c1O)CCC(C)(COc1ccc(CC3SC(=O)NC3=O)cc1)O2` (configuration not stated), the AC50 is 50 µM (active).

Turning to `CC(=O)O`, the result was inactive.

In the case of `O=C(O)c1cccnc1`, the outcome was inactive.

Take `O=C(O)c1[nH]n(-c2ccc(S(=O)(=O)O)cc2)c(=O)c1N=Nc1ccc(S(=O)(=O)O)cc1`: the compound was classed as inactive.

As to `Nc1nc(=S)c2[nH]cnc2[nH]1`, the AC50 was 0.655 µM (active).

Take `Cc1cc(SC2=C(O)C[C@@](CCc3ccc(N)cc3)(C(C)C)OC2=O)c(C(C)(C)C)cc1CO`: the half-maximal activity concentration (AC50) was 50 µM (active).

Test system in the next assay: not listed separately
Kind of assay: ACEA_AR_antagonist_AUC_viability: ACEA Biosciences xCELLigence Real-Time Cell Analysis on Androgen Receptor Antagonism for Viability (AID 2283776).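 Also: 22Rv1 human prostate cancer cells growing on impedance electrode plates; area under impedance growth curve at 80 h after dosing as viability; hits lower the growth signal relative to DMSO meaning cytotoxicity.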 The procedure, abridged: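 Viability endpoint from label-free cell-index monitoring: 22Rv1 cultures treated with an eight-point 1:4 dilution series starting at 100 uM final, AUC at 80 h fitted against DMSO.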
On to `S=c1[nH]c2ccccc2s1`, for which the compound was classed as inactive.

In the case of `O=Cc1ccccc1C=O`, the AC50 is 78.7 µM (active).

Take `CCCCC(CC)COP(=O)(OCC(CC)CCCC)OCC(CC)CCCC` (configuration not stated): the AC50 was 16.8 µM (active).

On to `Oc1ccccc1O`, for which the AC50 is 28.9 µM (active).

For `C/C=C/c1ccc(OC)cc1`, the outcome was inactive.

Take `O=C1OC(c2ccc(O)cc2)(c2ccc(O)cc2)c2ccccc21`: the AC50 was 19.8 µM (active).

On to `CCCCCCCCCCCCCCOS(=O)(=O)O`, for which the AC50 is 42.3 µM (active).

With `COC(=O)[C@H]1[C@H]2C[C@@H]3c4[nH]c5cc(OC)ccc5c4CCN3C[C@H]2C[C@@H](OC(=O)c2cc(OC)c(OC)c(OC)c2)[C@@H]1OC`, the AC50 is 33 µM (active).

As for `Cc1ccc(C(C)(C)C)c(O)c1`, the compound was called inactive.

As for `CCN(CC)CCOc1ccc(C(=C(Cl)c2ccccc2)c2ccccc2)cc1`, the AC50 is 12.4 µM (active).

For the compound `C/C=C/C=C/C(=O)O`, the outcome was inactive.

As for `Nc1nc(Cl)nc2c1ncn2[C@H]1C[C@H](O)[C@@H](CO)O1`, the AC50 is 1.45 µM (active).

For the compound `Cc1ccc(-c2cc(C(F)(F)F)nn2-c2ccc(S(N)(=O)=O)cc2)cc1`, the AC50 is 15.9 µM (active).

Regarding `Cc1cc(Cc2ccc(N)c(C)c2)ccc1N`, the call was inactive.

Consider `Cc1occc(=O)c1O`, for which the call was inactive.

`CC(=O)O[C@]1(C(C)=O)CC[C@H]2[C@@H]3C=C(Cl)C4=CC(=O)[C@@H]5C[C@@H]5[C@]4(C)[C@H]3CC[C@@]21C`: the AC50 was 0.0607 µM (active).

As to `Cc1c(C)c2c(c(C)c1O)CCC(C)(COc1ccc(CC3SC(=O)NC3=O)cc1)O2` (configuration not stated), the AC50 is 50 µM (active).

For the compound `O=C1c2c(O)cccc2Cc2cccc(O)c21`, the call was inactive.

Consider `CC(=O)O`, for which the compound was classed as inactive.

Take `O=C(O)c1cccnc1`: the outcome was inactive.

Take `O=C(O)c1[nH]n(-c2ccc(S(=O)(=O)O)cc2)c(=O)c1N=Nc1ccc(S(=O)(=O)O)cc1`: the outcome was inactive.

In the case of `Oc1ccc(O)cc1`, the half-maximal activity concentration (AC50) was 50 µM (active).

As to `Nc1nc(=S)c2[nH]cnc2[nH]1`, the AC50 was 0.212 µM (active).

As for `Cc1cc(SC2=C(O)C[C@@](CCc3ccc(N)cc3)(C(C)C)OC2=O)c(C(C)(C)C)cc1CO`, the AC50 was 61.8 µM (active).

These data come from PubChem BioAssay (EPA / NIEHS).
